tested on: VDR:RXRa (NR concentration 270 nM, RXRa partner concentration 90 nM); assay: PBM binding z-score (relative to random genomic background probes); higher = stronger binding; sequences stand for … in GC…GCGATTGACAGCGTAGAATGAAGG
Procedure: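 Protein-binding microarray (Agilent 4x180K custom design, double-stranded 60-nt probes: 5' GC cap, 34-nt variable region, 24-nt constant primer region; full probe sequence given). Purified or IVT nuclear receptor:RXRα heterodimers (3:1 NR:RXRα, mostly 270:90 nM) or homodimers were incubated for 1 h in PBS with 2% milk and no ligand, then detected with Alexa488 antibodies. Fluorescence from o1-orientation probes (~5 replicates averaged) was converted to z-scores against 500 random hg19 background probes. Variable regions are seed direct-repeat (DR0–DR5) sites, all their single-nucleotide variants and half-site ablations.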

| Sequence | PBM binding z-score |
| --- | --- |
| CAAACTAGGTCATTGACAGGACAGTGAATAGTAA | 2.42 |
| ATCTCTAGGTAACCAAGTTCAGTGCATGCCGAAC | 4.21 |
| CAGTCTAGGTCAGGGCCAGTATAGGAGGAACGTT | 0.403 |
| TCTATTAGTGGAAGGGCAACCGACGAGTCCGTTT | 0.969 |
| CGTCCAAGGTGAAGGTCAGTGAAAGAGACTCGAA | 0.859 |
| TCTCGGAGGACACGAAAGGTCAGATCTCGACATC | 3.38 |
| TCTTGTAGATCGAGCAGGTTAAGAAAGCCTGAGT | -0.0222 |
| CGTCCAAGGTCAAGTTCAGTGAAAGAGACTCGAA | 4.91 |
| GCTAGTTGCTCAGTAAAAGGTCACACACCGGTCG | 3.73 |
| TAGCCTAGGTCATTGGGGCAGTATAGTACGCATC | 3.19 |
| ATCTCTAGGTAAGACTCAGTTTAGTGAAGAACGC | 0.468 |
| CAAACTAGGTCACCAAAGGTCAAAGTCGAATGAC | 6.93 |
| AGAGTGAGGTTATTAAGATCAGGGAATTGCGGTC | 2.49 |
| TAACCTAGGTCATTCAGGGGCCAGTATAGAAAGC | 4.03 |
| CTCGAAAGTTCGGTTGAGGTGAGTATACGGATAA | 0.728 |
| CCTCGGAGGACAGAAGGTCACAGCTGTCCGCTTT | 2.64 |
| GGAACGAGGGTAAAGTTGATAGCATCTGTCGACG | 0.137 |
| CCTTATGGGTCAAGGTTATAGCACGGGTGGTACG | 2.45 |
| TCATATAGGTAATACATGTGAAAGTCGGCATCTA | 1.07 |
| TCATATAGCTAAATGCTAGGTGAAAGTCCGATCT | 0.429 |

| Sequence | PBM binding z-score |
| --- | --- |
| CGAACTAGGTCATCCAGGACAGTGGATACATTGA | 4.5 |
| GCGAGTTGGTCAGTAAAAGGTCACACACCGGTCG | 4.33 |
| TGAATGAGGATATAAGATCAGGGAACGTTGCAAA | -0.113 |
| CCGACTGGGGCATAAGGTTACTATAAGCCAGCCC | 0.306 |
| TCGAGTAGGTTAGGGACATTCAGAATGGCGTCGA | -0.0636 |
| CAAACTAGCTCAAGAGGTCAAAGTCCGCTTCCCG | 4.96 |
| TCGTGTAGGTTACCAATGGGGCATTCAGCTTTCT | 0.608 |
| CAAACTAGGTCAAGGACAGTGAATCTCCGCACGC | 1.56 |
| TTACCAAGGTGAGGTGAGGTCGTTGATCCAACTC | 4.3 |
| TATACAGTGTCAAAGGCCAGAGTACGAATGTCGA | 0.815 |
| GGAACGAGGGCATTCAAGTTGATAGCATGGCGAT | 3.02 |
| CCAGACAGGTGAGAAGTTAACTCAGCCTCGATTA | -0.0797 |
| ATCGAAAGGTAGACGAGGTGAGTATACACCGTTT | 0.452 |
| CCTGCTAGGTCAATGGACAGCTAAAGCAGCTCGC | 0.586 |
| TCAGACAGCTGAAGGTAACTCAGGTACGCAGTCG | 0.484 |
| TTAGCAAGGTGAAGGTCGTTGATCCCTCTGTAGA | 0.964 |
| CCTGCTAGGTCAATGGTCTGCTAAAGCAGCTCGC | 0.867 |
| GCTGCTAGGTCAGGTGGGTCAGCTAACGGGTACG | 2.75 |
| ATATGTAGGTTATCGGGTCATTCGGTTTGCGCAT | 5.19 |
| ATATGTAGGTTATCGGGTCATGCAGTTTGCGCAT | 4.98 |

From the supplement of paper PMC6555819
